The record followed here is PubChem BioAssay (NCI).

This is part of a sample that, as a whole, favours compounds with a hit. Of some 83,000 tested, about 20% had one in any assay.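 Cells were grown in 96-well plates and exposed to the test compound at a single concentration for 48 hours; results are reported as percent growth, with values below 10 considered active.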 A number with no mark means an inactive call. Calls of active or inactive are those of the source.

What all share (experiment): NCI-60 one-dose screen, 48 h (100 = growth as untreated, 0 = no growth, -100 = all killed)
Common to all, as to conditions: 10 µM

Experiment [1] deals with SR leukemia.
Experiment [2] concerns RPMI-8226 leukemia.
For experiment [3], the system named is OVCAR-8 ovarian.
Experiment [4] relates to OVCAR-5 ovarian.
For experiment [5], the system named is OVCAR-4 ovarian.
Experiment [6] deals with SK-OV-3 ovarian.
Experiment [7] concerns IGROV1 ovarian.
Experiment [8] relates to OVCAR-3 ovarian.
Experiment [9] has as its system HS 578T breast.
The subject of experiment [10] is NCI/ADR-RES ovarian.
Experiment [11] relates to T-47D breast.
In experiment [12] the test system is BT-549 breast.
The subject of experiment [13] is MDA-MB-435 melanoma.
The subject of experiment [14] is SW-620 colon.
For experiment [15], the system named is MCF7 breast.
Experiment [16] concerns HCT-116 colon.
Experiment [17] has as its system HCC-2998 colon.
Experiment [18] relates to KM12 colon.

For `O=NN(CC(=O)N/N=C/C=C\c1ccccc1)CC(=O)N/N=C/C=C/c1ccccc1`, the growth in experiment [1] was 85.7%; in experiment [2] it was 95.2%; in [3], 51%; in experiment [4] it was 94.6%; in [5], 97.2%; in experiment [6] it was 102%. Further, the growth in experiment [7] is 84%; in experiment [8], 103%; in [9], 80.5%; in [10], 103%; in [11], 89%; in experiment [12] it was 123%. Also, the growth in experiment [13] was 103%; in experiment [14], 104%; in experiment [15], 69.6%; in experiment [16], 96.2%; in experiment [17] it was 119%; in experiment [18], 109%.
For `Cc1nn2c(/C=C3/C(=O)Nc4ccc(Cl)cc43)c(-c3ccccc3)nc2s1`, the growth is -12.7% (active) in experiment [1]; 23.7% in experiment [2]; 14.6% in experiment [3]; 73.6% in experiment [4]; -52.3% (active) in experiment [5]; -0.11% (active) in [6]. In addition, the growth in [7] is 3.8% (active); in experiment [8] it was 9.92% (active); in experiment [9], -6.37% (active); in experiment [10] it was 38.3%; in [11], -1.58% (active); in [12], 48.8%. Besides, the growth in experiment [13] was 44.4%; in [14], 44.2%; in [15], 38.5%; in [16] it was 7.12% (active); in [17], 102%; in [18], 59.1%.
As for `CCc1c(C)[nH]c(=O)c(C(N)=O)c1C#N`, the growth is 91.7% in [1]; 105% in experiment [2]; 104% in [3]; 109% in experiment [4]; 115% in experiment [5]; 100% in experiment [6]. Moreover, the growth in experiment [7] is 107%; in [8], 116%; in [9], 95.5%; in experiment [10] it was 119%; in experiment [11], 94.1%; in experiment [12], 97.4%. Further, the growth in experiment [13] was 101%; in experiment [14] it was 97.7%; in experiment [15] it was 97%; in [16], 95.7%; in [17] it was 87.7%; in experiment [18] it was 106%.
In the case of `COc1cc2nc(Sc3sc(N)nc3C)n(-c3ccc(Oc4ccccc4)cc3)c(=O)c2cc1OC`, the growth was -43.4% (active) in experiment [1]; 67.6% in experiment [2]; 85% in experiment [3]; 106% in [4]; 50.7% in experiment [5]; 114% in experiment [6]. For the same molecule, the growth in [7] was 107%; in experiment [8] it was 93.5%; in [9], 88.5%; in experiment [10] it was 75.2%; in experiment [11], 77.3%; in experiment [12], 71.3%. The growth in [13] is 93.3%; in experiment [14] it was 81.2%; in experiment [15] it was 74.4%; in experiment [16], 47.4%; in [17] it was 80.4%; in [18], 93.5%.
As for `COC(=O)c1cnc2c(c1)Oc1ccccc1-c1ccnn1-2`, the growth in experiment [1] was 85%; in [2] it was 95%; in experiment [3], 91.9%; in experiment [4], 108%; in experiment [5] it was 103%; in [6], 95.4%. In addition, the growth was 95.7% in [7]; 114% in experiment [8]; 93.7% in experiment [9]; 105% in experiment [10]; 84.4% in [11]; 102% in [12]. The growth was 99.5% in experiment [13]; 99.4% in [14]; 96.3% in [15]; 92.1% in [16]; 99.7% in experiment [17]; 109% in experiment [18].
As for `C[n+]1c(/C=C/c2c[nH]c3ccccc23)ccc2ccccc21`, the growth in [1] is 18.2%; in [2], 40.7%; in [3] it was 39.7%; in experiment [4] it was 75.6%; in experiment [5], 54.8%; in experiment [6] it was 64.6%. Also, the growth was 72.4% in experiment [7]; 68.1% in [8]; 103% in experiment [9]; 100% in experiment [10]; 12.1% in experiment [11]; 94.7% in experiment [12]. The growth in experiment [13] is 60.3%; in experiment [14], 48.8%; in experiment [15], 19.4%; in [16] it was 31%; in [17], 75.6%; in [18] it was 38.9%.
As for `COc1cc(C2CC(=O)Nc3c2c(C)nn3-c2nc3ccccc3[nH]2)cc(OC)c1O` (configuration not stated), the growth is 9.39% (active) in [1]; 83.5% in [2]; 19.9% in experiment [3]; 112% in [4]; 63.8% in experiment [5]; 2.53% (active) in experiment [6]. Also, the growth was 28.2% in [7]; 20.9% in experiment [8]; 8.42% (active) in experiment [9]; 80.6% in experiment [10]; 83.5% in [11]; 46.2% in experiment [12]. The growth in [13] is 23%; in experiment [14], 45.7%; in [15] it was 56.9%; in experiment [16], 68.4%; in experiment [17], 88.9%; in experiment [18] it was 45.7%.
Turning to `COc1ccc(C(=O)n2nc(CC(=O)NCc3ccccc3)nc2N)cc1`, the growth in [1] is 93.6%; in experiment [2] it was 117%; in [3], 115%; in experiment [4], 113%; in [5], 105%; in experiment [6], 107%. In addition, the growth in experiment [7] was 93.7%; in [8] it was 118%; in experiment [9], 103%; in experiment [10], 112%; in [11] it was 105%; in experiment [12], 102%. For the same molecule, the growth is 109% in [13]; 105% in experiment [14]; 99.1% in experiment [15]; 99.5% in experiment [16]; 104% in [17]; 116% in [18].
With `C/C(=N\NC(N)=S)C(C)(C)O`, the growth was 81.2% in [1]; 74% in experiment [2]; 55.3% in experiment [3]; 105% in experiment [4]; 66.6% in [5]; 109% in experiment [6]. In addition, the growth in [7] was 22.4%; in experiment [8], 53.1%; in [9], 97.1%; in [10] it was 32.7%; in experiment [11] it was 57.1%; in experiment [12] it was 104%. The growth is 96.9% in experiment [13]; 77.4% in [14]; 27.1% in [15]; 6.43% (active) in experiment [16]; 102% in experiment [17]; 99.7% in experiment [18].
